Screens as filed in PubChem BioAssay.
Sampled rows, rich in hits. Any-hit rate of the full collection: about 6.6%.
HepG2 tox-1: kills HepG2 cells in TGF-b inhibitor counter-screen; HepG2 CAGA-GFP viability, ATP luminescence, 18 h; Potency, µM (titrated, usually from 46.1 µM), most hits filed as cytotoxic; hit rate 0.76% among 410,000
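HepG2 CAGA-GFP cells (1000/well, DMEM with 1% FBS) received compound, then TGF-beta at 500 pg/mL final, and were incubated 18 hours at 37 degrees C. Viability was read by CellTiter-Glo luminescence. Media-only wells were set as complete cell-killing and DMSO as no toxicity.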
KB-3-1 tox: kills parental KB-3-1 adenocarcinoma cells. hit rate 1.4% among 400,000. KB-3-1 viability, CellTiter-Glo ATP luminescence, 72 h. Potency, µM (series often up to 46.1 µM), hits mostly cytotoxic; note: nearly all actives have a fitted effect of over 60% in size
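72 h, 37 °C compound treatment of KB-3-1 parental cells; CellTiter-Glo added, 10 min, luminescence read. Data corrected against DMSO-only plates and normalized before curve fitting.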
TGFb inhibitor: TGF-b pathway inhibition; HepG2 CAGA-GFP TGF-b/SMAD3 reporter, GFP fluorescence, 18 h; TGF-beta stimulated, 500 pg/mL final; Potency, µM (series often up to 46.1 µM), most hits filed as inhibitors; hit rate 1.2% among 410,000; AID 588855; note: nearly all actives have a fitted effect of over 65% in size
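HEPG2 CAGA-GFP cells (1000/well, DMEM with 1% FBS) were pre-incubated 2 h at 37 degrees C, given compound by pin tool, then stimulated with TGF-beta at 500 pg/mL final for 18 h before per-cell GFP fluorescence imaging.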
HT1080NT lethal: kills 2HG-producing HT-1080-NT fibrosarcoma cells. HT-1080-NT fibrosarcoma viability, CellTiter-Glo ATP luminescence, 48 h. Potency, µM (series often up to 46.1 µM), most hits filed as cytotoxic. hit rate 1.6% among 360,000;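 note: NT is the 2HG producing partner of a matched IDH1 knockdown line; nearly all actives have a fitted effect of over 55% in size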
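Luminescent CellTiter-Glo readout after 48 hours of compound exposure at 37 degrees C defined viability of HT-1080-NT cells. Activity was normalized to DMSO wells and cell-free media wells; concentration-response curves were fitted and assigned curve classes.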
HT1080 IDH1KD tx: toxicity to HT-1080 IDH1 knockdown cells (counter line). HT-1080 IDH1 knockdown viability, ATP luminescence, 48 h. Potency, µM (doses to about 46.1 µM), usual class: cytotoxic. hit rate 2% among 360,000. AID 686971
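IDH1KD HT-1080 cells, 750/well, RPMI + 5% FBS; compound pinned after 2 h settling; 48 h, 37 °C; CellTiter-Glo luminescence; % activity normalised to DMSO and no-cell wells; curves fitted, classed by r2 and efficacy.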
KB-V1 cytotox: kills drug-selected multidrug resistant KB-V1 cells; KB-V1 MDR cells viability, CellTiter-Glo, 72 h; Potency, µM (series often up to 46.1 µM), hits mostly cytotoxic; hit rate 3.4% among 400,000; AID 1347076; note: nearly all actives have a fitted effect of over 60% in size
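Compound-treated KB-V1 multidrug-resistant cells, 72 h, 37 degrees C; viability by CellTiter-Glo. Fitted qHTS curves give the values.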
TGFb confirm: TGF-b pathway inhibition, cherry-pick retest; shares compounds with TGFb inhibitor; hit rate 63% among 1,600; HepG2 CAGA-GFP TGF-b reporter, GFP fluorescence, 18 h; cells stimulated with TGF-beta, 500 pg/mL; Potency, µM (doses to about 46.1 µM), hits mostly inhibitors; AID 720534; note: nearly all actives have a fitted effect of over 65% in size
HepG2 tox-2: counter-screen for TGF-b inhibitors: cytotoxicity in HepG2 cells; AID 720535; hit rate 27% among 1,600; Potency, µM (highest dose often 46.1 µM), most hits filed as inhibitors; HepG2 CAGA-GFP viability, ATP luminescence, 18 h; cells stimulated with TGF-beta, 500 pg/mL; shares compounds with TGFb inhibitor; note: nearly all actives have a fitted effect of over 70% in size
TGFb CCL64 inh: TGF-b inhibition, CCL64 orthogonal assay; CCL64 CAGA-GFP reporter, TGF-b stimulated, GFP fluorescence, 18 h; shares compounds with TGFb inhibitor; Potency, µM (doses to about 46.1 µM), actives largely listed as inhibitors; hit rate 41% among 1,600; AID 720536; note: nearly all actives have a fitted effect of over 65% in size
TGFb COP inh: TGF-b inhibition validated with COP promoter. shares compounds with TGFb inhibitor. HepG2 COP-GFP TGF-b reporter, GFP fluorescence, 18 h; cells stimulated by added recombinant TGF-beta. Potency, µM (series often up to 46.1 µM), actives largely listed as inhibitors. hit rate 3% among 1,600. AID 720537; note: nearly all actives have a fitted effect of over 70% in size
Hits are given with their value; . = inactive; ? = inconclusive; / = not tested or not shown. Calls come from the whole dose curve; as a rule, active = well fitted curve in the direction sought with a large enough effect; inconclusive = small, poorly fitted or top-dose-only effect, or another doubt; inactive = no such curve, though single readings can be large; an effect the other way counts as inactive or inconclusive.

SMILES | HepG2 tox-1 | KB-3-1 tox | TGFb inhibitor | HT1080NT lethal | HT1080 IDH1KD tx | KB-V1 cytotox | TGFb confirm | HepG2 tox-2 | TGFb CCL64 inh | TGFb COP inh
CC(C)C[C@@H](CN1CCC[C@@H]1CN1C(=S)NC[C@@H]1Cc1ccc(O)cc1)N1C[C@H](Cc2ccc(O)cc2)N(CC2CCCCC2)C1=S | . | ? | 7.1µM | 23µM | ? | ? | 16µM | ? | 5.8µM | ?
COc1cc2c(cc1OC)C(c1c(-c3c(Cl)cccc3Cl)noc1C)=NCC2 | . | . | . | . | ? | ? | / | / | / | /
COc1ccc(Cn2c(CO)cnc2SCc2ccc(C)cc2)cc1 | . | . | ? | / | / | . | / | / | / | /
CC1(C)OC(=O)C2=C(C[C@@H](C3CCCCC3)O[C@H]2c2ccc(Cl)cc2)O1 | . | . | ? | . | . | . | / | / | / | /
COC(C(=O)C(O)C(C)O)C1Cc2cc3cc(OC4CC(OC5CC(O)C(O)C(C)O5)C(O)C(C)O4)c(C)c(O)c3c(O)c2C(=O)C1OC1CC(OC2CC(OC3CC(O)C(OC)C(C)O3)C(O)C(C)O2)C(O)C(C)O1 (stereo not drawn) | . | 0.184µM | 1µM | ? | 0.0103µM | . | 0.366µM | 0.092µM | 1.64µM | .
COc1cccc2c1C(=O)/C(=C\c1ccc(N(C)C)cc1)C2 | . | . | . | / | / | ? | / | / | / | /
CCCCN(C(=O)c1cccc2c(=O)c(C)c(-c3ccccc3)oc12)c1ccccc1 | . | ? | 14µM | . | ? | . | 10µM | ? | ? | .
COc1cc(NC(=O)CC(c2ccc(C)cc2)N2Cc3ccccc3C2=O)cc(OC)c1 (stereo not drawn) | . | . | ? | / | / | ? | / | / | / | /
Cc1ccc(S(=O)(=O)Nc2ccc3c(c2)C(=O)N([C@H](C)CO)C[C@H](C)[C@@H](CN(C)Cc2ccccc2)O3)cc1 | . | . | . | . | . | . | / | / | / | /
Cc1ccc(-n2cnc3cc(C(=O)NC4CCCCCC4)ccc32)c(C)c1 | . | . | ? | / | / | . | / | / | / | /
CC(=O)c1cccc(-c2cnc3c(NC=O)cc(-c4ccc(F)cc4)cn23)c1 | . | ? | . | . | ? | ? | / | / | / | /
C/C(=N\NC(=O)c1ccccc1OCc1ccc(F)cc1)c1ccccn1 | . | 11.6µM | 11.2µM | ? | ? | ? | 14.6µM | ? | 8.2µM | .
O=C(Oc1ccc(Cl)c2cccnc12)c1cccnc1 | . | . | 10µM | ? | ? | . | . | . | ? | .
O=C(CN1CCN(c2ccc(O)cc2)CC1)Nc1cc(S(=O)(=O)N2CCCC2)ccc1Cl | . | . | . | . | . | . | / | / | / | /
COc1ccc(-c2cc(C(F)(F)F)nc(SCC(=O)NCc3ccco3)n2)cc1OC | . | . | . | . | . | . | / | / | / | /
CN(Cc1cccs1)c1nc(-c2cccnc2)nc2ccccc12 | . | ? | 14.1µM | . | . | ? | 25.9µM | ? | 18.4µM | .
O=[N+]([O-])c1cccc(N=Nc2ccc(O)cc2O)c1 | . | ? | 2.5µM | ? | 5.8µM | . | 12µM | 8.2µM | 5.8µM | .
Cc1ccc2c(C)ccc(O)c2n1 | . | ? | 7.08µM | . | . | . | . | . | . | .
CC[C@@H](CC1CCCCC1)C(=O)N(Cc1ccccc1)c1ccccc1 | . | . | 2.5µM | . | . | ? | . | ? | ? | .
